Experimental data reported in the supplement of paper PMC11732987, “Enantioselective OTUD7B fragment discovery through chemoproteomics screening and high-throughput optimisation” (Communications Chemistry, 2025).

What was measured:
Test in all cases: log2 ratio of Biotin-Ahx-Ub-VS probe labelling (fragment/DMSO); higher = less target engagement (more negative = stronger competition), active = hit call of the paper (q ≤ 0.05, log2 ratio ≤ -1)
Details in all cases: compound concentration: 200 uM; treatment time: 3 h
USP34 = USP34 (UniProt Q70CQ2)
How it was run: (§1)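 Triplicate samples of HEK293T lysate, 495 µg each, received fragment at 200 µM or vehicle for 3 h, followed by Biotin-Ahx-Ub-VS (0.5 µM final) for 1 h. After NeutrAvidin enrichment of labelled DUBs and LysC/trypsin digestion, peptides were run by diaPASEF LC-MS/MS. The values are average log2 fragment/vehicle ratios from global-median-normalised Spectronaut label-free quantities, tested by unpaired t-test on proteins having ≥2 unique peptides.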

USP36 = biological target: T1, USP36 (UniProt Q9P275)
T1 sequence (whole entry): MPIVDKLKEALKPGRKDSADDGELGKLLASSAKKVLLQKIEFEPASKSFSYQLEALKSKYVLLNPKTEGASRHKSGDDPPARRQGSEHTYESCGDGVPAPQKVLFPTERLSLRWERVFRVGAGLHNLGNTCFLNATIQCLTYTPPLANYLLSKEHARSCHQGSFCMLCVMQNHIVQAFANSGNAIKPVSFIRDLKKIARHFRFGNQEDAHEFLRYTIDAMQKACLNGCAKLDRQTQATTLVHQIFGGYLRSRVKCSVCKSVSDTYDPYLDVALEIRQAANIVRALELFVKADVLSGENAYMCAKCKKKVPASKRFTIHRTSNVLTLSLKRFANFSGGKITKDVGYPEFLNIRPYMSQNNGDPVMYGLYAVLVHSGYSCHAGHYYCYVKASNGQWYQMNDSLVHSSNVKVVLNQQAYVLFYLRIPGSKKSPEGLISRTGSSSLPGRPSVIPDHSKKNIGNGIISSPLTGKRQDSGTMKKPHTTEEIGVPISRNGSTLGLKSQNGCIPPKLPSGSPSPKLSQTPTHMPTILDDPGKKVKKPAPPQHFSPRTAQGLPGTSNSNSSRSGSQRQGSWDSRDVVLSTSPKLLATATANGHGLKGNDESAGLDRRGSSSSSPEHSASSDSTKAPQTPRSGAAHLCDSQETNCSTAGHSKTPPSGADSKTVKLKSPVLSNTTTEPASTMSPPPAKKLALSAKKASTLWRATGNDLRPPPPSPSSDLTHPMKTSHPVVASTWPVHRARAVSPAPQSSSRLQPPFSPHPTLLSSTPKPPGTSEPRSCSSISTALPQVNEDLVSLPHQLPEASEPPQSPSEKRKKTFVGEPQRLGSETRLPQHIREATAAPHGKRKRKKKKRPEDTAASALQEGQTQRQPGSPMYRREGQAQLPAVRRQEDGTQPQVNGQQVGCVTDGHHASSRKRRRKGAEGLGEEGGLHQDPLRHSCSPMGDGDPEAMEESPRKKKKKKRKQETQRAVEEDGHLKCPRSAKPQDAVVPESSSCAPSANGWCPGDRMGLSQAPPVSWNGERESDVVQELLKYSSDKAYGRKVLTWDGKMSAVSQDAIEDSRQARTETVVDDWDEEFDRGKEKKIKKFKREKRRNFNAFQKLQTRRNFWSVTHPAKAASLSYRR
How it was run: as §1

USP38 = biological target: T2, USP38 (UniProt Q8NB14)
T2 sequence (whole entry): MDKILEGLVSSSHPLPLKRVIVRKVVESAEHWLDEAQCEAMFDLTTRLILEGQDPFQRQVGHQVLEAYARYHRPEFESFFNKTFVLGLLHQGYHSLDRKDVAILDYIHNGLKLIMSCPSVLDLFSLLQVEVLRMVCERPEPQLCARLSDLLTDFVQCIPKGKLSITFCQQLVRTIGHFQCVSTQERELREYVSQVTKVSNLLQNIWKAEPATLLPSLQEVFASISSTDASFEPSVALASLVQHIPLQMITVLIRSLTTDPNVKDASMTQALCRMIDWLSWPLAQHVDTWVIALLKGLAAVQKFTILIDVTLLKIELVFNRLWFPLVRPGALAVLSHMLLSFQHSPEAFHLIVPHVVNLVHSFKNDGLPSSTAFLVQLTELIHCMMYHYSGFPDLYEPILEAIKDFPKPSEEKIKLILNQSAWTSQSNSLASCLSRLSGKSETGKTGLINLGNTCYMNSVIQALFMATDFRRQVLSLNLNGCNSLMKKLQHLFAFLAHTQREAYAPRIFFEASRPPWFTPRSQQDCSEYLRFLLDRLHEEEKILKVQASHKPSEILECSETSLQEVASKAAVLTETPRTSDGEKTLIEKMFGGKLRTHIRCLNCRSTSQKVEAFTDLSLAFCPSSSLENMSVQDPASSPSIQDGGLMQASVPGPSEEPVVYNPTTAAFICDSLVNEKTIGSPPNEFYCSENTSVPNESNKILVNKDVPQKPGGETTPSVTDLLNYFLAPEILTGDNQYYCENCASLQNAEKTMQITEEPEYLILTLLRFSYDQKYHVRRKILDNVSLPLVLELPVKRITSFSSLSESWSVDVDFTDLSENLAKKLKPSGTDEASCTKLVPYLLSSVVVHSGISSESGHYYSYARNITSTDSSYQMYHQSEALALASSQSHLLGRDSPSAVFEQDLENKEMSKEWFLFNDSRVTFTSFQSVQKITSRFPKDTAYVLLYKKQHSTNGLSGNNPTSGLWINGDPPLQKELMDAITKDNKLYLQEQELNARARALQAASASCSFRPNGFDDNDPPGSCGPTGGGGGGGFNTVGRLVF
How it was run: as §1

USP39 = biological target: T3, USP39 (UniProt Q53GS9)
T3 sequence (whole entry): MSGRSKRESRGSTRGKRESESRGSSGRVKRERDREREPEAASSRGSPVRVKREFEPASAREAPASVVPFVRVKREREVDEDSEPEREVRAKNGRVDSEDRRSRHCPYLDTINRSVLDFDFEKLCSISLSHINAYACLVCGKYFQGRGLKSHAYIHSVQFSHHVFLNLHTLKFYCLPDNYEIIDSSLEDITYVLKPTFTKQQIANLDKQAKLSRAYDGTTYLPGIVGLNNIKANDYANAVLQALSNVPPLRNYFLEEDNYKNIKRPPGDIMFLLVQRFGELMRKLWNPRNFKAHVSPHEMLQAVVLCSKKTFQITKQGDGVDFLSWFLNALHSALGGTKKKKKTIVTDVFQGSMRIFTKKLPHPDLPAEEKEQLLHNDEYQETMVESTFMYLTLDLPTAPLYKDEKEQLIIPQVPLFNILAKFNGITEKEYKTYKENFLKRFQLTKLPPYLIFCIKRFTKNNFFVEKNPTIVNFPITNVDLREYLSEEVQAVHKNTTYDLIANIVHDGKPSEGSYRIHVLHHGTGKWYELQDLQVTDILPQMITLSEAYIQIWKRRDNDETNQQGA
How it was run: as §1

USP4 = biological target: T4, USP4 (UniProt Q13107)
T4 sequence (whole entry): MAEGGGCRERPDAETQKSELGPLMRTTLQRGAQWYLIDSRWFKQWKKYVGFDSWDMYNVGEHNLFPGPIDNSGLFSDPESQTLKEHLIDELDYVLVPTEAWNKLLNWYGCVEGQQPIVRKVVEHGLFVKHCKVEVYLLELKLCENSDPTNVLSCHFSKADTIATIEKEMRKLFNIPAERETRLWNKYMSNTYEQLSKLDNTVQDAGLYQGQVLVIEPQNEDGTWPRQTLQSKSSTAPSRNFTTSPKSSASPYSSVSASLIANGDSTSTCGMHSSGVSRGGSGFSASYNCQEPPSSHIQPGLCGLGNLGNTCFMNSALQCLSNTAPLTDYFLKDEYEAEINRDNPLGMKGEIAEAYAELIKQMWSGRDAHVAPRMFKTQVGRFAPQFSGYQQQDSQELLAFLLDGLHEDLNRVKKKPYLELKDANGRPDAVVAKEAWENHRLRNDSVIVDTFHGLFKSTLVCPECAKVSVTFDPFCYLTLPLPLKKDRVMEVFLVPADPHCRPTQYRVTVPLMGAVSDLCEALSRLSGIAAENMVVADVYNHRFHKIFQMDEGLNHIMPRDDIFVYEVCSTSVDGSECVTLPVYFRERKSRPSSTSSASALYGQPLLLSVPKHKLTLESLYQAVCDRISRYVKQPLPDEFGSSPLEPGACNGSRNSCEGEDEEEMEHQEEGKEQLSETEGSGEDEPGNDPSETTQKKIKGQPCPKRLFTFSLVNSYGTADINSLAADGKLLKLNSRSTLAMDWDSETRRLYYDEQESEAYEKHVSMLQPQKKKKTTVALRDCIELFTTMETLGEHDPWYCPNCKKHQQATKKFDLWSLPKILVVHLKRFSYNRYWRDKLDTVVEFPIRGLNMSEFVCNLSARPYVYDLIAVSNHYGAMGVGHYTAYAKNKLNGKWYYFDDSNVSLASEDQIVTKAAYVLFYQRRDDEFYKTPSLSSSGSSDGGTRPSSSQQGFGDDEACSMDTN
How it was run: as §1

Measured: log2 ratio of Biotin-Ahx-Ub-VS probe labelling

Sequence of USP34 (Q70CQ2 whole entry, the tested form may be a part): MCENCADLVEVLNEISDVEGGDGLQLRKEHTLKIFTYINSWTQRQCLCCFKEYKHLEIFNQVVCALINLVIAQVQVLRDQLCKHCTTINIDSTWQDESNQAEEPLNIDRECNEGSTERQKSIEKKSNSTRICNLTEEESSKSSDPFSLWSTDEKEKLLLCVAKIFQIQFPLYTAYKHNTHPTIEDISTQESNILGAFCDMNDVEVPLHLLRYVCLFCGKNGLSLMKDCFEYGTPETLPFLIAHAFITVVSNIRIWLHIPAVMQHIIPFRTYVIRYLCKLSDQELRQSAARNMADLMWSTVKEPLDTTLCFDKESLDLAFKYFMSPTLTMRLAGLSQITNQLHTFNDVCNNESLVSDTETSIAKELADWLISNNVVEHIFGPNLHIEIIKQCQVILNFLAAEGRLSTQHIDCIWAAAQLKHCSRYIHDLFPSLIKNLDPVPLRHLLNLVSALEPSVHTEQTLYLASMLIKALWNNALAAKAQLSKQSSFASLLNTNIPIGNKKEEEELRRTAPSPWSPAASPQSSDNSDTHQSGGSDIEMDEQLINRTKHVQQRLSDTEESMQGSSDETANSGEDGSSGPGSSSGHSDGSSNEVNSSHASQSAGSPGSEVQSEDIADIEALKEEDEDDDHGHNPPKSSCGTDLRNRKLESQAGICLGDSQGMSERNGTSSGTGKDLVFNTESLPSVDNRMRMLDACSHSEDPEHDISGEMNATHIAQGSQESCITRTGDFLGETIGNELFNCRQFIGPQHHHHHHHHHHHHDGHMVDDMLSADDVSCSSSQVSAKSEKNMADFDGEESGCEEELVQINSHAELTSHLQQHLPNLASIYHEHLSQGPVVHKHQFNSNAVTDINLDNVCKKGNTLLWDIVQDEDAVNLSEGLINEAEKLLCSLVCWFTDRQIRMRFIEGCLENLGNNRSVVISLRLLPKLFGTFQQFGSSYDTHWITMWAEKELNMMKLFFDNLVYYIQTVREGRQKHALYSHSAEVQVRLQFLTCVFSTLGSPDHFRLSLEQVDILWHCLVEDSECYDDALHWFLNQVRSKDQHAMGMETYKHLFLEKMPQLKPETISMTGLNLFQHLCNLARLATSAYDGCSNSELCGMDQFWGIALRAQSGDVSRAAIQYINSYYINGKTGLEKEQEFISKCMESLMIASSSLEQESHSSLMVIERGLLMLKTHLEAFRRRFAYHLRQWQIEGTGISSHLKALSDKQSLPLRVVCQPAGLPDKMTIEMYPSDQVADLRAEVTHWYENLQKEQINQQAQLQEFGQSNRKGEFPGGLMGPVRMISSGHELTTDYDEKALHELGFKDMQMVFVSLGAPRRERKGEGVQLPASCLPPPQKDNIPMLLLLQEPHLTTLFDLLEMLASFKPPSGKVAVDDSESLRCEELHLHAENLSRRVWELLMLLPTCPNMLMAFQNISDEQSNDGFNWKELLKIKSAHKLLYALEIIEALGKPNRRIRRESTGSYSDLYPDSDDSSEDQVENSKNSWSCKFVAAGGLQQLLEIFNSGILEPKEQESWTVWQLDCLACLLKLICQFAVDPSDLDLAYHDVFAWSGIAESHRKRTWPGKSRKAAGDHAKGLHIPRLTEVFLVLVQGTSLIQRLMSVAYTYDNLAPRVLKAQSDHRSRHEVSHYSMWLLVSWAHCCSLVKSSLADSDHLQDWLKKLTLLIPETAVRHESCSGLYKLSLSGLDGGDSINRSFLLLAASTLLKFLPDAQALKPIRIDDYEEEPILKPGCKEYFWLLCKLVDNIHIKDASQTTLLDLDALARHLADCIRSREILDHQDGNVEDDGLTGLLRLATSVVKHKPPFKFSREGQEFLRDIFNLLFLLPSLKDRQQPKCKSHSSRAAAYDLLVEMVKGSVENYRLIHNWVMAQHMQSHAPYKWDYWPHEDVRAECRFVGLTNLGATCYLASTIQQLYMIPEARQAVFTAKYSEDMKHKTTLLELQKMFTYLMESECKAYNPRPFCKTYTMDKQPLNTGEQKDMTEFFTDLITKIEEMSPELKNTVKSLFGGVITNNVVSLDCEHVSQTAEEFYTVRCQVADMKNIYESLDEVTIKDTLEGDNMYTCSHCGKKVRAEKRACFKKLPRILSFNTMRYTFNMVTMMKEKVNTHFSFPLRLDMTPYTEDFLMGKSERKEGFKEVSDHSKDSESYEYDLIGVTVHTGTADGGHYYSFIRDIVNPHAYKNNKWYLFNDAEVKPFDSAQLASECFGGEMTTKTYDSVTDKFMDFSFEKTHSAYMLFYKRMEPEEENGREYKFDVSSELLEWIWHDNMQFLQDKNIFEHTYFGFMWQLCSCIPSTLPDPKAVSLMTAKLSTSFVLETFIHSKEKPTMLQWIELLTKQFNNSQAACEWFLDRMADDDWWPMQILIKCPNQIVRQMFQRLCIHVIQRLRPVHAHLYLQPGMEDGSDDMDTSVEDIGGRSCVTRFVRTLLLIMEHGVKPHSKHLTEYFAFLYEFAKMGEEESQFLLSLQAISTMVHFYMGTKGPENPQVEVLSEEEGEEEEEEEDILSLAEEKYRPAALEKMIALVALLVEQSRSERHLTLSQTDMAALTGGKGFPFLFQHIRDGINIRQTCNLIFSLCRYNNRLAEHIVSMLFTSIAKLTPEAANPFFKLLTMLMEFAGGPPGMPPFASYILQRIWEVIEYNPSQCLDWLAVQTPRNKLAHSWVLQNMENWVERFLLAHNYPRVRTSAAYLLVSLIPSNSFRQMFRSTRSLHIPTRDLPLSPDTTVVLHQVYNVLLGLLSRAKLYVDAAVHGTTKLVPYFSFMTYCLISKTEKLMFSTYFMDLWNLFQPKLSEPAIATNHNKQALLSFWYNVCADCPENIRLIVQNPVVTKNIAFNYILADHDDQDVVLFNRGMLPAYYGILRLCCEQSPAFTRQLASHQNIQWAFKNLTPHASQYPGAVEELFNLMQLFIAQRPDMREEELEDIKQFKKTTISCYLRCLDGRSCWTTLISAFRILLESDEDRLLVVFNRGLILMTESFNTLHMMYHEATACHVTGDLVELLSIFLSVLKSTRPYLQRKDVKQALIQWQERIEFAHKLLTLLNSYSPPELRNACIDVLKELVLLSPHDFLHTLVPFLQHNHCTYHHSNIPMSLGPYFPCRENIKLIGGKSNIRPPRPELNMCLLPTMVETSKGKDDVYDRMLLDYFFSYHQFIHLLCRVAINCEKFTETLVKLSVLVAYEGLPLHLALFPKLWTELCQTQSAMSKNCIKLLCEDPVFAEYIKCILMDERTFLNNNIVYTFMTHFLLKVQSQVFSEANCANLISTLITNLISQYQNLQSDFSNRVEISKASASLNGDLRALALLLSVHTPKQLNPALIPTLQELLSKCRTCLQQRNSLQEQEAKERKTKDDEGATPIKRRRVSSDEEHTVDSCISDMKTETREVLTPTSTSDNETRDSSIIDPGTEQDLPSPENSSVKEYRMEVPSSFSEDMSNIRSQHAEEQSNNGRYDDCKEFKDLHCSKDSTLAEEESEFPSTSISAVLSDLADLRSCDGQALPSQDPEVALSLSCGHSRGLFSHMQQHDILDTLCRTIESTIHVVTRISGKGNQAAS

CS(=O)(=O)c1ccc(CNC(=O)CCl)cc1
inactive: USP34 -0.0991 | USP36 -0.225 | USP38 -0.0436 | USP39 0.204 | USP4 -0.0105
